# Source: PubChem BioAssay (EPA / NIEHS)
# Activity calls are given as the source filed them. The calls were made as follows: active = hit-call score of the fitted dose curve at least 0.9, where 1 is the maximum; inactive = score below 0.9.
# Assays:
# Conditions in all cases: mRNA level, 48 h; actives raise or lower the signal
# [1] = read-out: Cytochrome P450 (CYP1A1), CYP1A1 (gene 1543); test: LTEA_HepaRG_CYP1A1: Life Technologies and Expression Analysis (LTEA) Assay for Cytochrome P450 (CYP1A1) using HepaRG (AID 2283454)
# In short: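 Differentiated human HepaRG cells, after 48 h plating, exposed in duplicate for 48 h in serum-free induction medium to 8 half-log concentrations up to 100 uM in 0.5% DMSO. CYP1A1 mRNA by qRT-PCR, normalized to ACTB/GAPDH/POLR2A; bidirectional fit versus DMSO.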
# [2] = read-out: Forkhead box O1 (FOXO1), FOXO1 (gene 2308); test: LTEA_HepaRG_FOXO1: Life Technologies and Expression Analysis (LTEA) Assay for Forkhead box O1 (FOXO1) using HepaRG (AID 2283456)
# In short: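 FOXO1 transcript quantified by qRT-PCR after 48 h chemical exposure (top 100 uM, half-log steps, 0.5% DMSO) of HepaRG cells, housekeeping-normalized (ACTB/GAPDH/POLR2A). Changes fitted in both directions relative to vehicle.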
# [3] = read-out: Forkhead box O3 (FOXO3), FOXO3 (gene 2309); test: LTEA_HepaRG_FOXO3: Life Technologies and Expression Analysis (LTEA) Assay for Forkhead box O3 (FOXO3) using HepaRG (AID 2283459)
# In short: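 FOXO3 transcript measured by qRT-PCR (normalized to ACTB, GAPDH, POLR2A) after 48 h exposure of HepaRG cells in serum-free induction medium. Duplicates, eight half-log concentrations up to 100 uM, 0.5% DMSO; gain or loss fitted against DMSO.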
# [4] = read-out: ABC Transporter (ABCB1), ABCB1 (gene 5243); test: LTEA_HepaRG_ABCB1: Life Technologies and Expression Analysis (LTEA) Assay for ABC Transporter (ABCB1) using HepaRG (AID 2283460)
# In short: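 ABCB1 transcript level measured by TaqMan qRT-PCR against three housekeeping genes after 48 h chemical exposure of differentiated HepaRG cells. Top concentration 100 uM, half-log steps, eight points, 0.5% DMSO vehicle; bidirectional fit relative to DMSO.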
# [5] = read-out: growth arrest and DNA damage 45 (GADD45B), GADD45B (gene 4616); test: LTEA_HepaRG_GADD45B: Life Technologies and Expression Analysis (LTEA) Assay for growth arrest and DNA damage 45 (GADD45B) using HepaRG (AID 2283461)
# In short: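 Differentiated human HepaRG cells in serum-free induction medium exposed 48 h in duplicate to eight concentrations, top 100 uM, half-log steps, 0.5% DMSO. GADD45B mRNA by TaqMan qRT-PCR, normalized to ACTB, GAPDH, POLR2A; bidirectional fit versus DMSO.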
# [6] = read-out: ABC Transporter (ABCC3), ABCC3 (gene 8714); test: LTEA_HepaRG_ABCC3: Life Technologies and Expression Analysis (LTEA) Assay for ABC Transporter (ABCC3) using HepaRG (AID 2283462)
# In short: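 Differentiated human HepaRG cells exposed 48 h in serum-free induction medium, 0.5% DMSO vehicle, 8-point half-log series to 100 uM in duplicate. ABCC3 mRNA by qRT-PCR, normalised to ACTB, GAPDH, POLR2A; bidirectional fit vs DMSO.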
# [7] = read-out: ABC Transporter (ABCB11), ABCB11 (gene 8647); test: LTEA_HepaRG_ABCB11: Life Technologies and Expression Analysis (LTEA) Assay for ABC Transporter (ABCB11) using HepaRG (AID 2283463)
# In short: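 ABCB11 transcript levels quantified by TaqMan qRT-PCR against three housekeeping genes after 48 h chemical exposure of HepaRG cultures. Concentrations up to 100 uM in half-log steps, 0.5% DMSO vehicle; both induction and suppression scored.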
# [8] = read-out: ABC Transporter (ABCC2), ABCC2 (gene 1244); test: LTEA_HepaRG_ABCC2: Life Technologies and Expression Analysis (LTEA) Assay for ABC Transporter (ABCC2) using HepaRG (AID 2283464)
# In short: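 Differentiated HepaRG cells in serum-free induction medium exposed 48 h to eight half-log concentrations up to 100 uM, 0.5% DMSO, in duplicate. ABCC2 mRNA measured by qRT-PCR (TaqMan, Fluidigm), normalized to ACTB, GAPDH and POLR2A. Fitted in both directions against DMSO.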
# [9] = read-out: ATP-citrate lyase (ACLY), ACLY (gene 47); test: LTEA_HepaRG_ACLY: Life Technologies and Expression Analysis (LTEA) Assay for ATP-citrate lyase (ACLY) using HepaRG (AID 2283466)
# In short: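 ACLY mRNA quantified by qRT-PCR on Fluidigm arrays against three housekeeping genes, after 48 h chemical treatment of HepaRG cells (top concentration 100 uM, half-log steps, 0.5% DMSO vehicle). Up- or down-regulation fitted relative to DMSO.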
# [10] = read-out: Peroxisomal acyl-coenzyme A oxidase 1 (ACOX1) gene, ACOX1 (gene 51); test: LTEA_HepaRG_ACOX1: Life Technologies and Expression Analysis (LTEA) Assay for Peroxisomal acyl-coenzyme A oxidase 1 (ACOX1) gene using HepaRG (AID 2283467)
# In short: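 ACOX1 transcript levels were quantified by TaqMan qRT-PCR against three housekeeping genes after 48 h chemical exposure of differentiated human HepaRG cells. Exposure used eight half-log steps topping at 100 uM, 0.5% DMSO vehicle, in duplicate. Bidirectional curve fits were made relative to DMSO.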
# [11] = read-out: Bcl-2 (BAD) gene, BAD (gene 572); test: LTEA_HepaRG_BAD: Life Technologies and Expression Analysis (LTEA) Assay for Bcl-2 (BAD) gene using HepaRG (AID 2283469)
# In short: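 Read-out: qRT-PCR of BAD mRNA, normalized to three housekeeping genes. Human HepaRG cultures got 48 h chemical exposure in 0.5% DMSO, duplicate eight-point half-log series topping at 100 uM. Gain or loss of signal fitted versus DMSO vehicle.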
# [12] = read-out: Bcl-2 (BAX) gene, BAX (gene 581); test: LTEA_HepaRG_BAX: Life Technologies and Expression Analysis (LTEA) Assay for Bcl-2 (BAX) gene using HepaRG (AID 2283470)
# In short: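 qRT-PCR read-out of BAX mRNA, normalized to three housekeeping genes, after 48 h chemical exposure of human HepaRG cells in serum-free induction medium; eight-point half-log series, top 100 uM, 0.5% DMSO vehicle; bidirectional fit versus DMSO.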
# [13] = read-out: adenosine kinase (ADK) gene, ADK (gene 132); test: LTEA_HepaRG_ADK: Life Technologies and Expression Analysis (LTEA) Assay for adenosine kinase (ADK) gene using HepaRG (AID 2283471)
# In short: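 HepaRG (human liver), 48 h chemical exposure, 8-pt half-log series, top 100 uM, 0.5% DMSO vehicle. Readout: ADK mRNA by qRT-PCR vs housekeeping genes; bidirectional curve fit relative to DMSO baseline.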
# [14] = read-out: Alpha-fetoprotein (AFP) gene, AFP (gene 174); test: LTEA_HepaRG_AFP: Life Technologies and Expression Analysis (LTEA) Assay for Alpha-fetoprotein (AFP) gene using HepaRG (AID 2283472)
# In short: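 qRT-PCR (Fluidigm TaqMan) readout of AFP transcript, normalized to three housekeeping genes, fitted bidirectionally against 0.5% DMSO baseline. HepaRG cells received chemicals for 48 h in serum-free induction medium, top concentration 100 uM, half-log steps.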
# BCL2L11 (gene 10018) = test: LTEA_HepaRG_BCL2L11: Life Technologies and Expression Analysis (LTEA) Assay for Bcl-2 (BCL2L11) gene using HepaRG (AID 2283473)
# In short: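 Differentiated human HepaRG cells were exposed 48 h in serum-free induction medium to eight half-log concentrations up to 100 uM in 0.5% DMSO, in duplicate. BCL2L11 mRNA was quantified by TaqMan qRT-PCR, normalized to ACTB, GAPDH and POLR2A; induction or repression fitted versus DMSO.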
# [15] = read-out: Apolipoprotein A-V (APOA5) gene, APOA5 (gene 116519); test: LTEA_HepaRG_APOA5: Life Technologies and Expression Analysis (LTEA) Assay for Apolipoprotein A-V (APOA5) gene using HepaRG (AID 2283474)
# In short: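 Differentiated HepaRG cells in serum-free induction medium, exposed 48 h in duplicate to eight half-log concentrations topping at 100 uM (0.5% DMSO). APOA5 mRNA by Fluidigm TaqMan qRT-PCR, normalized to ACTB, GAPDH and POLR2A; bidirectional fit versus DMSO.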
# [16] = read-out: Apoptosis regulator Bcl-2 (Homo sapiens) (UniProt P10415); test: LTEA_HepaRG_BCL2: Life Technologies and Expression Analysis (LTEA) Assay for Bcl-2 gene using HepaRG (AID 2283475)
# In short: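 qRT-PCR read-out (Fluidigm TaqMan) of BCL2 transcript, normalised to three housekeeping genes, after 48 h chemical exposure of HepaRG cells; 8-point half-log series, top 100 uM, 0.5% DMSO vehicle. Gain or loss of signal fitted relative to DMSO baseline.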
# [17] = read-out: Bcl-2 (BID) gene, BID (gene 637); test: LTEA_HepaRG_BID: Life Technologies and Expression Analysis (LTEA) Assay for Bcl-2 (BID) gene using HepaRG (AID 2283476)
# In short: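 HepaRG, 48 h exposure, 8-pt half-log series, top 100 uM, 0.5% DMSO vehicle, duplicates. Readout: BID mRNA by TaqMan qRT-PCR; housekeeping-normalized; bidirectional curve fit vs DMSO baseline.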
# Caspase-3 (Homo sapiens) = Caspase-3 (Homo sapiens) (UniProt P42574); test: LTEA_HepaRG_CASP3: Life Technologies and Expression Analysis (LTEA) Assay for cysteine-aspartic acid protease (CASP3) using HepaRG (AID 2283477)
# In short: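 Differentiated HepaRG cells, plated 48 h, were treated in duplicate in serum-free induction medium for 48 h with eight half-log concentrations up to 100 uM in 0.5% DMSO. CASP3 mRNA measured by qRT-PCR, normalized to ACTB, GAPDH, POLR2A.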
# Chain of Caspase-3 (Homo sapiens) (P42574 whole entry, looked up): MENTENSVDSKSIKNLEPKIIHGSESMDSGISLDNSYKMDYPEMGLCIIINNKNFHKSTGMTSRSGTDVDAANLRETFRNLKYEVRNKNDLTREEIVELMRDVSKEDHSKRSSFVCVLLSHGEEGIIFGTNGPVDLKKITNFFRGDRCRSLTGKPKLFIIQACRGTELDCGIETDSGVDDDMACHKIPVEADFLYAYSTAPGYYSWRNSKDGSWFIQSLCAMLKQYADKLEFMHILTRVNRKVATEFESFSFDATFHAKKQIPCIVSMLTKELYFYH
# Chain of Apoptosis regulator Bcl-2 (Homo sapiens) (P10415 whole entry, looked up): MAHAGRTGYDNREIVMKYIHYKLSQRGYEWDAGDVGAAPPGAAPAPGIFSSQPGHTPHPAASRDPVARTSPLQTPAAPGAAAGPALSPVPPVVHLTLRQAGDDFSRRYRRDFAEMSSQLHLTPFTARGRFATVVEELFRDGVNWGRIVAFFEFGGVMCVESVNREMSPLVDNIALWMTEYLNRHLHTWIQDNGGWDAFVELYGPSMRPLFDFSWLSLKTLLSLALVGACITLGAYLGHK
smiles,measurement,setting,value
CC(C)(c1ccccc1)c1ccc(O)c(C(C)(C)c2ccccc2)c1,AC50,[1],35.8 µM (active)
same,outcome,[2],inactive
same,outcome,[3],inactive
same,AC50,[4],22.1 µM (active)
same,outcome,[5],inactive
same,outcome,[6],inactive
same,AC50,[7],43.1 µM (active)
same,AC50,[8],12.7 µM (active)
same,outcome,[9],inactive
same,AC50,[10],50 µM (active)
same,outcome,[11],inactive
same,outcome,[12],inactive
same,outcome,[13],inactive
same,AC50,[14],68.7 µM (active)
same,outcome,BCL2L11 (gene 10018),inactive
same,AC50,[15],50 µM (active)
same,AC50,[16],81.6 µM (active)
same,outcome,[17],inactive
same,outcome,Caspase-3 (Homo sapiens),inactive
CC(C)(OO)c1ccccc1,AC50,[1],65.7 µM (active)
same,outcome,[2],inactive
same,outcome,[3],inactive
same,outcome,[4],inactive
same,outcome,[5],inactive
same,outcome,[6],inactive
same,outcome,[7],inactive
same,outcome,[8],inactive
same,outcome,[9],inactive
same,outcome,[10],inactive
same,outcome,[11],inactive
same,outcome,[12],inactive
same,outcome,[13],inactive
same,outcome,[14],inactive
same,outcome,BCL2L11 (gene 10018),inactive
same,outcome,[15],inactive
same,outcome,[16],inactive
same,outcome,[17],inactive
same,outcome,Caspase-3 (Homo sapiens),inactive
CCOP(=S)(OCC)SCSP(=S)(OCC)OCC,AC50,[1],33.1 µM (active)
same,outcome,[2],inactive
same,outcome,[3],inactive
same,outcome,[4],inactive
same,AC50,[5],0.0743 µM (active)
same,outcome,[6],inactive
same,outcome,[7],inactive
same,AC50,[8],50 µM (active)
same,AC50,[9],78.7 µM (active)
same,outcome,[10],inactive
same,outcome,[11],inactive
same,outcome,[12],inactive
same,AC50,[13],0.106 µM (active)
same,AC50,[14],50 µM (active)
same,AC50,BCL2L11 (gene 10018),0.228 µM (active)
same,outcome,[15],inactive
same,outcome,[16],inactive
same,outcome,[17],inactive
same,AC50,Caspase-3 (Homo sapiens),0.095 µM (active)
